PLK1 PBD inh: inhibitors of human PLK1 polo-box domain binding | P53350 | 360,000 tested, 2.8% active | AID 720504 | Potency, µM, for inactives: max response, negative = inhibition, actives largely listed as inhibitors | Plk1 PBD binding of FITC phosphopeptide, fluorescence polarization; further: potency means the concentration at half of the fitted maximal effect; series mostly up to about 57 µM; on the % scale 0 is the no-effect control and ±100 the full control effect; nearly all actives have a fitted effect of over 65% in size
Target sequence (P53350 whole entry, looked up, the tested form may be a part): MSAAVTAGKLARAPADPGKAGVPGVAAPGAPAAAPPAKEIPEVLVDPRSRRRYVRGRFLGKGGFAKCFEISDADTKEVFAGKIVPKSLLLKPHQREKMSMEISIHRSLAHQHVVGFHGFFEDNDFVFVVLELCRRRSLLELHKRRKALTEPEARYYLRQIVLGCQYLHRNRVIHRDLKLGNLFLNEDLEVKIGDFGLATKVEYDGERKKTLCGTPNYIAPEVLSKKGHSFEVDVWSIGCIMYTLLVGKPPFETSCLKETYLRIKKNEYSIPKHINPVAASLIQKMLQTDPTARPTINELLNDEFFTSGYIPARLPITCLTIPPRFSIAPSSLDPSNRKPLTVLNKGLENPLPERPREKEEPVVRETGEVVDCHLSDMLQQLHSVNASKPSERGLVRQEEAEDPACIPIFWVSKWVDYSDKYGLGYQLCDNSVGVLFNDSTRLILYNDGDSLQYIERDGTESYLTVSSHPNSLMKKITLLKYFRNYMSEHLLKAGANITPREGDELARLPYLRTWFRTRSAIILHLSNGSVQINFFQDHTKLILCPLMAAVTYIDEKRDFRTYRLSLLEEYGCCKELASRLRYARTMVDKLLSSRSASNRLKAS
Vif-APOBEC3G blk: inhibitors of Vif-APOBEC3G interaction. Q9HC16. HeLa A3G-eYFP + Vif (tagged APOBEC3G with the HIV-1 protein that degrades it), YFP fluorescence, overnight. Potency, µM (titrated, usually from 46.1 µM), for inactives: at the highest dose activity, negative = active, hits mostly inhibitors. 410,000 tested, 0.076% active. AID 602310; further: potency means the concentration at half of the fitted maximal effect; on the % scale 0 is the no-effect control and ±100 the full control effect; nearly all actives have a fitted effect of over 60% in size
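HeLa cells stably expressing Vif and C-terminally eYFP-tagged A3G, seeded overnight at 37 deg C, then exposed to compound by pintool overnight at 37 deg C. Rise in yellow fluorescence (Ex 488/Em 500-530, Acumen) marks blocked Vif-driven A3G degradation.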
Vif-A3F inh: Vif-A3F binding inhibition; HeLa A3F-eYFP + Vif (tagged APOBEC3F with the HIV-1 protein that degrades it), YFP fluorescence increase; Potency, µM (series often up to 46.1 µM), for the others: top-dose activity, negative = active; 390,000 tested, 0.2% active; AID 602313; further: potency means the concentration at half of the fitted maximal effect; % of control where 0% means no effect; nearly all actives have a fitted effect of over 65% in size
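HeLa cells stably expressing A3F-eYFP plus Vif, plated and incubated overnight at 37 deg C, then exposed to compounds overnight at 37 deg C. Blocked degradation read as raised yellow fluorescence (Ex 488/Em 500-530).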
VDR inhibitor: blocks the human vitamin D receptor; P11473; VDR-SRC2-3 peptide fluorescence polarization, 2 h; Potency, µM, for the others: max response, negative = inhibition, most hits filed as inhibitors; 400,000 tested, 0.93% active; AID 504847; further: potency means the concentration at half of the fitted maximal effect; on the % scale 0 is the no-effect control and ±100 the full control effect
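The screen uses fluorescence polarization to detect compounds that interfere with recruitment of the SRC2-3 coactivator peptide to VDR; plates are read after 2 h at room temperature.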
TSHR antag: blocks TSH signaling through the human TSH receptor | AID 504810 | TSHR-expressing cells, TSH-stimulated cAMP HTRF, 2 h; stronger effect = lower value | activity change, negative = inhibition, % at 11.5 µM | 330,000 tested, 0.2% active | P16473;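 active means activity change below a set negative limit, meaning inhibition stronger than a set level, cut at about -70% in these data; inconclusive means activity change between two set negative limits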; further: on the % scale 0 is the no-effect control and ±100 the full control effect
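Inhibition of cAMP made by TSHR-expressing cells under TSH stimulation (4nM final, EC80; 2 h, 37 deg C) is quantified with a one-step lysis HTRF kit, anti-cAMP cryptate versus cAMP-d2.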
Numbers without * were called inactive; ? = inconclusive; / = not tested or not shown; ! = a repeat was not active. Sampled rows, rich in hits. Any-hit rate of the full collection: about 3.1%. Unless noted, the call rests on the fitted dose curve; in most records, active means well fitted curve in the direction sought with a large enough effect; inconclusive means small, poorly fitted or top-dose-only effect, or another doubt; inactive means no such curve, though single readings can be large; an effect the other way counts as inactive or inconclusive.

SMILES	PLK1 PBD inh	Vif-APOBEC3G blk	Vif-A3F inh	VDR inhibitor	TSHR antag
CCOC(=O)c1ccc(N2C(=O)C=CC2=O)cc1	3.8µM*	-18%	13%	50µM*	4
NC(=O)N/N=C/c1ccccc1OC(=O)c1cc2ccccc2oc1=O	-20%	1%	-2%	-2%	-2
COc1ccc(NC(=O)Nc2c(C)n(C)n(-c3ccccc3)c2=O)cc1OC	-3%	8%	6%	-3%	4
O=C1/C(=C/c2cccc(Br)c2)SC(=S)N1/N=C/c1cc([N+](=O)[O-])ccc1O	19µM*	2%	2%	?	-4
Cc1cc(C)cc(NC(=O)c2ccc3oc(=O)c(S(=O)(=O)c4ccc(F)cc4)cc3c2)c1	/	0%	-3%	-2%	/
O=C(CCNC(=O)c1ccccc1Cl)N/N=C\c1ccc(O)cc1	12µM*	-6%	0%	22µM*	-4
CCOC(=O)/C(C#N)=C\c1cc(OC)c(OC)cc1[N+](=O)[O-]	7.5µM*	-1%	-17%	20µM*	2
Cc1cc(C(=O)Nc2sc3c(c2C#N)CCCC3)no1	27µM*	?	0%	-16%	-3
Cc1ccc(S(=O)(=O)/N=C2/C=C(Sc3ncn[nH]3)C(=O)c3ccccc32)c(C)c1	/	/	/	/	-21
CN(C)C(=O)c1ccc(-c2nccc(Nc3ccc(F)cc3)n2)cc1	/	/	/	50µM*	/
CCSC1=NSC2=NC(=O)/C(=C\c3coc4ccccc4c3=O)C(=N)N12	17µM*	?	25µM*	79µM*	-91*
COc1ccc(C2NC(=O)c3ccccc3N2)cc1OC (stereo not given)	-7%	1%	0%	2%	4
CCn1c(SC(C)C(=O)Nc2ccc(C)cc2)nnc1-c1ccccc1 (stereo not given)	/	-1%	/	/	/
COC(=O)c1c(C)nc(C)c(C(=O)OC)c1-c1ccccc1[N+](=O)[O-]	/	/	/	2%	/
Fc1ccc(F)c(C2=NNC(=Nc3ccccc3F)SC2)c1	-23%	-16%	-4%	-26%	1
CCOC(=O)N/N=C/C=C/c1ccccc1[N+](=O)[O-]	21µM*	-5%	-3%	-24%	-2
CCOc1cc(/C=C(\C#N)C(=O)Nc2ccccc2C(=O)O)ccc1OC(=O)c1ccc(C)cc1	19µM*	0%	-1%	?	9
COc1ccc(CC(=O)NCc2n[nH]c(=S)n2-c2cccc(C)c2)cc1	1%	0%	4%	-14%	-3
Cc1ccc(NC(=O)c2cc(N3C(=O)C=CC3=O)ccc2N2CCOCC2)cc1Cl	4.7µM*	-25%	-12%	45µM*	-21
O=C(O)c1ccccc1Nc1ccc([N+](=O)[O-])cc1	-9%	3%	-4%	-8%	-2
Cc1ccc(S(=O)(=O)N2[C@@H](c3ccc(C(C)(C)C)cc3)C(C(=O)O)=CC[C@H]2c2cccs2)cc1	24µM*	-4%	-6%	-8%	-8
O=C1C2C3C=CC(C3)C2C(=O)N1CCN1CCN(Cc2ccc([N+](=O)[O-])cc2)CC1 (stereo not given)	21µM*	1%	?	?	3
CC(=O)NC(=S)NNC(=O)CCc1ccccc1	?	-6%	0%	-6%	17
O=C(/C=C/c1ccc([N+](=O)[O-])cc1)c1ccccc(=O)c1O	-30%	?	?	25µM*	/
O=C(NCc1cccc(Cl)c1)c1ccc2nc(N3CCOCC3)sc2c1	27µM*	0%	0%	-24%	-1
SMILES	PLK1 PBD inh	Vif-APOBEC3G blk	Vif-A3F inh	VDR inhibitor	TSHR antag
C=C1C(=O)O[C@@H]2[C@H]3O[C@]3(C)CC/C=C(\C)CC[C@@H]12	-1%	-8%	-3%	22µM*!	/
Nc1c(S(=O)(=O)O)cc(Nc2cccc3ccccc23)c2c1C(=O)c1ccccc1C2=O	/	/	/	35µM*	/
CN1CCN(NS(=O)(=O)c2ccc(Cl)s2)CC1	8.4µM*	-1%	5%	?	12
O=C(O)c1ccc(-c2ncc[nH]2)cc1	?	2%	-8%	45µM*	20
O=C(O)c1ccc(COc2ccccc2/C=C2\NC(=O)N(Cc3ccccc3)C2=O)cc1	19µM*	-10%	-6%	-16%	-22
COc1ccc(S(=O)(=O)N2CCN(c3nc(-c4ccccc4)nc4ccccc34)CC2)cc1	/	2%	/	-9%	/
CCCCOC(=O)C(C)Sc1n[nH]c(=O)[nH]c1=O (stereo not given)	27µM*	4%	5%	-18%	-3
CC(=O)Nc1nc(=S)ss1	24µM*	0%	1%	45µM*	10
COc1cccc(NC(=O)CSC(N)=O)c1	-6%	-1%	-7%	22µM*	-12
